# Assay results: the supplement of paper PMC10338343
# ± gives the standard deviation.
# System: MILI (PIWIL2) piRISC loaded with piRNA #1 (26 nt)
# Assay: pre-steady-state target cleavage rate (min^-1); guide: piRNA #1 5'p-UGAGGUAGUAGGUUGUAUAGUAUCCA; MIWI and MILI are mouse PIWI proteins and EfPiwi is from a freshwater sponge; tags in brackets are library labels; higher = faster piRNA-guided slicing of the target
# Conditions: auxiliary factor: 500 nM mouse GTSF1
# How it was run: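 The method was Cleave-'n-Seq, in which uncleaved targets from a transcribed, DNA-blocked target RNA library were sequenced after exposure to active affinity-purified piRISC carrying one synthetic guide, with or without GTSF1 partner protein. Reactions contained 0.1 nM library, 1 nM piRISC and, where present, 500 nM GTSF1 in HEPES–potassium acetate buffer at 33 °C for 0–8 or 0–960 min. Reads were normalised to depth and to weakly complementary targets, three trials were pooled, and k3 was capped at 0.0001 min^-1. The pre-steady-state cleavage rate came from a burst-and-steady-state fit.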
row,Sequence,pre-steady-state target cleavage rate
1,GGAGACCUAUCUAUACAACCUACUACCCUCA,0.132 ± 0.015
2,GGAGACCUAUCUAUACAAACUACUACCUCA,0.171 ± 0.015
3,GGAGACGAUACUAUAAACCUACUACCUCA,0.0257 ± 0.0077
4,GGAGACCUAUGAUAUGAACGAACUACCUCA,< 0.0001
5,GGAGACCUAUGAUAACAACCUACUACCUCG [g2:g16:cont:t1G],0.00536 ± 0.0027
6,GGAGACCUAACUAUACAACGUACUACGUCA,0.00454 ± 0.0043
7,GGAGACCUAUGAUUACAACCUACUAUCUCA,0.00332 ± 0.0022
8,GGAGACCUAUGAAUACUACCUACUACCUCA,0.0049 ± 0.0017
9,GGAGAGGAUACUAUACUACCUACAACCUCA,0.102 ± 0.0092
10,GGAGACCUAUCUAUACAUCCUACUACGUCA,0.0773 ± 0.017
11,GGAGACCUAUGUAUACAACCUACUACGUGA,0.0238 ± 0.0053
12,GGAGACCAUAGUAUACAACCAACUACCUCA,0.00718 ± 0.0021
13,GGAGACCUAACUAUACAACCUACUACUCA,0.141 ± 0.033
14,GGAGACCAUACUAUUGAACCUACUACCUCA,0.153 ± 0.013
15,GGAGACCUAUGAAUACAACCUACUCACCUCA,0.004 ± 0.0026
16,GGAGACCUAUUUAUACAACCUACUACCUCA,0.0657 ± 0.02
17,GGAGUGGAUACUAUACUUGCUACUACCUCA,0.0633 ± 0.0052
18,GGAGACCUAACUAUACAUCCUACAACCUCA,0.246 ± 0.033
19,GGAGACCUAUGUAUACAACCUACUACCCCA,0.045 ± 0.011
20,GGAGACCAUACAUAACAACCUACUACCUCA,0.0246 ± 0.0068

row,Sequence,pre-steady-state target cleavage rate
1,GGAGACCAUACUAUUCAACCUAGUACCUCA,0.0559 ± 0.011
2,GGAGACCUUACUAUAGAACCUACUACGUCA,0.0503 ± 0.012
3,GGAGACCUUACUAUACAACGUACUACCACA,0.0216 ± 0.0046
4,GGAGACCUAUGAUAUGUUCCUACUACACUCA,< 0.0001
5,GGAGACCUAUGUAUAGUACCUACUACCUCA,0.013 ± 0.0027
6,GGAGACCUAUGUAUACAACGAACUACCUCA,0.00287 ± 0.002
7,GGAGUGGAUUCUAUUCAACCUACUACCUCA,0.165 ± 0.008
8,GGAGACCUAUGAUAACAAACUACUACCUCA,0.0114 ± 0.0029
9,GGAGUCGGAUACUAUACAACCUACUACCUCA,0.187 ± 0.015
10,GGAGACCUAACUAUACAUCCUACUAGCUCA,0.162 ± 0.042
11,GGAGACCAUACUAUACAACCUACGACCUCA,0.137 ± 0.018
12,GGAGACCUAACUAUACAACCUACUCACCUCA,0.147 ± 0.032
13,GGAGUGGAUACUAAACAACCUACUUCCUCA,0.00431 ± 0.0024
14,GGAGACCAUACUAUACAACCUACUCCCUCA,0.106 ± 0.017
15,GGAGACCUAUGAUAAUCAACCUACUACCUCA,0.00294 ± 0.0029
16,GGAGACCUAUCUAACAACCUACUACCUCA,0.0222 ± 0.0049
17,GGAGACCUAUGAUAACAACCUACGUACCUCA,0.00286 ± 0.0027
18,GGAGACCUAUCUAUACAACCAACUACCUCA,0.00522 ± 0.0024
19,GGAGACCUAUGAUUACAACCUACUACCACA,0.00372 ± 0.0023
20,GGAGACCUAUGAUUACAACCUCACUACCUCA,0.00291 ± 0.0027
